PubChem BioAssay AID1159580 (chemical genetic matrix, 2015)
Out of some 5,500 compounds screened, about 2,000 (36%) were called active. Not shown: some 18% with an inconclusive outcome. No stated cut-off is given here; in the data, active means normalized growth mostly below about 0.91 (no sharp cut-off); inconclusive means no clear call, values can overlap the other calls; inactive means mostly above about 0.92. This is one part of the list.

Assay: chemical genetic growth profiling, strain panel (AID 1159580);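 further: tested at 20 µM; growth read once vehicle control cultures reached saturation at 30 °C; 1 = growth at the plate median or of vehicle wells; lower values mean less growth of the strain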
Conditions: S. cerevisiae deletion strains, growth OD
[1] = locus YAL013W, strain DEP1, active compounds read low
[2] = locus YBR229C, strain ROT2, active compounds read low
[3] = locus YDL101C, strain DUN1, active compounds read low
[4] = locus YDL134C, strain PPH21, active compounds read low
[5] = locus YDR150W, strain NUM1, active compounds read low
[6] = locus YEL061C, strain CIN8, active compounds read low
[7] = locus YGR078C, strain PAC10, active compounds read low
[8] = locus YHR030C, strain SLT2, active compounds read low
[9] = locus YHR087W, strain rtc3, active compounds read low
[10] = locus YJR043C, strain POL32, active compounds read low
[11] = locus YJR075W, strain HOC1, active compounds read low
[12] = locus YLR039C, strain RIC1, active compounds read low
[13] = locus YLR058C, strain SHM2 (second series), active compounds read low
[14] = locus YLR085C, strain ARP6, active compounds read low
[15] = locus YLR262C, strain YPT6, active compounds read low
[16] = locus YML094W, strain GIM5, active compounds read low
[17] = locus YMR219W, strain ESC1, active compounds read low
[18] = locus YMR263W, strain SAP30, active compounds read low
[19] = locus YNL128W, strain TEP1, active compounds read low
[20] = locus YNL153C, strain GIM3, active compounds read low
[21] = locus YNL298W, strain CLA4 (second series), active compounds read low
[22] = locus YNL322C, strain KRE1, active compounds read low
[23] = locus YNR030W, strain Alg12, active compounds read low
[24] = locus YPL055C, strain LGE1, active compounds read low
[25] = locus YPL241C, strain CIN2, active compounds read low
[26] = locus YPR135W, strain CTF4, active compounds read low

Measured: normalized growth

COc1ccc2c(c1)CCCN2C(=O)NC(=O)c1c(F)cccc1Cl
inactive: [1] 1 | [2] 1.01 | [3] 1.04 | [4] 0.984 | [5] 1.07 | [6] 0.998 | [7] 1.02 | [8] 1.06 | [9] 0.95 | [10] 1.04 | [11] 0.997 | [12] 0.967 | [13] 0.975 | [14] 1 | [15] 0.925 | [16] 0.973 | [17] 0.997 | [18] 1.04 | [19] 1.01 | [20] 1.03 | [21] 1.03 | [22] 0.998 | [23] 1 | [24] 0.98 | [25] 1.02 | [26] 1.05

COc1ccc(OCC(N)=O)cc1
inactive: [1] 1.01 | [2] 1.02 | locus YCL061C, strain MRC1, active compounds read low 1.01 | [3] 1.01 | [4] 1.01 | [5] 0.898 | [6] 1.03 | [7] 1.01 | locus YGR229C, strain SMI1, active compounds read low 1.01 | [8] 1.07 | [9] 1.01 | locus YJL187C, strain SWE1, active compounds read low 1.01 | [10] 1.02 | [11] 1.04 | [12] 1.02 | [13] 1.02 | [14] 1.05 | [15] 1.04 | [16] 1.02 | [17] 1.01 | [18] 0.996 | locus YMR307W, strain GAS1, active compounds read low 1.07 | [19] 1.01 | [20] 1.01 | [21] 1.03 | [22] 1.03 | [23] 1.02 | locus YOL006C, strain TOP1, active compounds read low 1.01 | [24] 1.01 | [25] 1.02 | [26] 1.04
